Rows were chosen to be rich in hits. Some 18% of all compounds tested hit in one or more screens of this group.
TDP1 cell CPT: qHTS for Inhibitors of human tyrosyl-DNA phosphodiesterase 1 (TDP1): qHTS in cells in presence of CPT. hit rate 12% among 420,000. Potency, µM (series often up to 46.2 µM), without a hit: at the top dose activity change, negative = growth inhibition, most hits filed as inhibitors. chicken DT40 Tdp1-/-;hTDP1 cells + 20 nM CPT, ATP luminescence, 48 h. AID 686979, 2013; also: potency is read from the fitted curve at half-maximal effect; nearly all actives have a fitted effect of over 55% in size
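Chicken DT40 Tdp1-/- cells stably complemented with human TDP1 were seeded at 400 cells/well in medium containing 20 nM camptothecin, exposed to pin-transferred compounds, and grown at 37 °C for at least 48 hr. Viability was read as ATP luminescence.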
RORg inh: qHTS for inhibitors of ROR gamma transcriptional activity | hit rate 5.4% among 310,000 | Drosophila S2 Gal4-RORgamma UAS-luciferase reporter, 20 h | Potency, µM (series often up to 53.6 µM), for the others: at the highest dose activity change, negative = inhibition, actives largely listed as inhibitors; also: potency is read from the fitted curve at half-maximal effect; nearly all actives have a fitted effect of over 60% in size
Target sequence (P51450 whole entry, looked up, the tested form may be a part): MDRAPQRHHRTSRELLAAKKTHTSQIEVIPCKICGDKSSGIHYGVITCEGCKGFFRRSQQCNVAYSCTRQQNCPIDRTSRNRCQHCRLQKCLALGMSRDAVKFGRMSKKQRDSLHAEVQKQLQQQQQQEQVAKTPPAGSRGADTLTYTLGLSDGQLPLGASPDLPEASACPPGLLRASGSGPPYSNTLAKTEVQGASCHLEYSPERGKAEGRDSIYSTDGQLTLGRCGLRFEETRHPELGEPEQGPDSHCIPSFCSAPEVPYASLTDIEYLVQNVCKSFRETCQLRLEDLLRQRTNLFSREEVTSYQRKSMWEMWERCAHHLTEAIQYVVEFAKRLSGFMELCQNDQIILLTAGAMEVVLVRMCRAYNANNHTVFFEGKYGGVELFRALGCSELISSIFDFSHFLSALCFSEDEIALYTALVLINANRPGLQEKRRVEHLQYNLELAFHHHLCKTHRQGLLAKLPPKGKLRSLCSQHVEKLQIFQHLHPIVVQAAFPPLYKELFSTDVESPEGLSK
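Read-out: Photinus luciferase luminescence; inhibitors lower reporter signal. Insect Schneider cells with Gal4-ROR gamma fusion under metallothionein promoter, UAS reporter; 700 uM final copper sulfate induction, 20 hr, ambient temperature.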
LDHA inh: qHTS assay for inhibitors of human lactate dehydrogenase | hit rate 0.15% among 480,000 | purified LDHA, NADH/diaphorase-resazurin fluorescence; hits give low values | activity change, % (values are at about 110 or 230 µM); in the data active = activity change below about -30%; inconclusive = mostly about -25% to -30%;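 also: plate controls were DMSO wells for no effect and wells without enzyme for full effect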
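Human LDH5 (2 nM) was incubated with 0.06 mM NADH and 0.2 mM pyruvate for 5 min at room temperature in Tris pH 7.4. Remaining NADH was coupled through diaphorase/resazurin, and resorufin fluorescence was read at 0 and 20 min.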
IL1B secr inh: qHTS for Inhibitors of Inflammasome Signaling: IL-1-beta AlphaLISA Primary Screen | THP-1 LPS/ATP IL-1B secretion, AlphaLISA, 16 h; hits give low values | activity change, % at 57.5 µM | hit rate 4.7% among 360,000 | AID 743279, 2014; in the data active = activity change below about -50%; inconclusive = mostly about -30% to -49%
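THP-1 cells pretreated 1 hr with compounds (up to 57.5 uM final), then stimulated with LPS (250 ng/mL final) plus ATP (1.25 mM final); secreted IL-1B measured by AlphaLISA after 16 hr, decreased signal indicating inhibition.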
TDP1 cell noCPT: qHTS for Inhibitors of human tyrosyl-DNA phosphodiesterase 1 (TDP1): qHTS in cells in absence of CPT | DT40 Tdp1-/- hTDP1 cells, no CPT, ATP luminescence, 48 h | Potency, µM (top dose mostly 46.2 µM), for inactives: top-dose activity change, negative = growth inhibition, actives largely listed as inhibitors | hit rate 15% among 420,000; also: potency is read from the fitted curve at half-maximal effect; nearly all actives have a fitted effect of over 55% in size
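Cells were dispensed at 400 per well, compounds added by pin tool, plates incubated ≥48 hr at 37 °C, then CellTiter-Glo added for 30 min at room temperature before luminescence reading. Line: DT40 Tdp1-/- complemented with hTDP1; camptothecin omitted.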
VP16 counter: VP16 counterscreen qHTS for inhibitors of ROR gamma transcriptional activity. Drosophila S2 Gal4-VP16 UAS-luciferase, luminescence, 20 h. Potency, µM (series often up to 53.6 µM), for inactives: top-dose activity, negative = inhibition, most hits filed as inhibitors. hit rate 3.5% among 310,000;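 also: Gal4-VP16 expression switched on by copper sulfate through the metallothionein promoter; potency is read from the fitted curve at half-maximal effect; nearly all actives have a fitted effect of over 50% in size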
* = called active by the depositor. Unless noted, calls follow the shape of the dose curve; as a rule, active = well fitted curve in the direction sought with a large enough effect; inconclusive = small, poorly fitted or top-dose-only effect, or another doubt; inactive = no such curve, though single readings can be large; an effect the other way counts as inactive or inconclusive. Unless noted, % is scaled to controls: 0 for no effect and ±100 for the full control effect.

Cn1c(=O)c2c(ncn2CCC(=O)Nc2ccccc2Oc2ccccc2)n(C)c1=O was read as LDHA inh 5.
For COc1ccc(C(=O)NC(=S)NNC(=O)CNC(=O)C2CCCCC2)cc1 the results were TDP1 cell CPT 2%, RORg inh -42%, LDHA inh -7, IL1B secr inh 17, TDP1 cell noCPT -22% and VP16 counter -11%.
`CCOc1ccccc1NC(=O)c1cc(-c2cc(OC)c(OC)c(OC)c2)nc2ccccc12` gave TDP1 cell CPT 10µM*, RORg inh -1%, LDHA inh -2, IL1B secr inh 1, TDP1 cell noCPT 7.3µM* and VP16 counter 1%.
Screening COc1ccc2nc(NC(=O)C3CC(=O)N(c4ccccc4)C3)sc2c1 (stereo not given) returned TDP1 cell CPT -18%, RORg inh 27%, LDHA inh -7, IL1B secr inh -57*, TDP1 cell noCPT inconclusive and VP16 counter 15%.
Screening CCOc1c([N+](=O)[O-])cc2c(C)c(C(=O)N3CCN(C)CC3)oc2c1OCC returned TDP1 cell CPT 17%, RORg inh -5%, LDHA inh 19, IL1B secr inh 3, TDP1 cell noCPT 16µM* and VP16 counter -6%.
Screening O=C(O)CCCC[C@@H]1SC[C@@H](NC(=O)c2ccccc2)[C@@H]1O returned LDHA inh 0.
Screening Cc1nn(CC(=O)NC(C)(C)C)c(C)c1S(=O)(=O)N1CCC(C(=O)N2CCCC2)CC1 returned LDHA inh 2.
CC(C)n1c(=N)c(C(=O)NC2CCCCC2)cc2c(=O)n3ccccc3nc21 was read as TDP1 cell CPT 2%, LDHA inh -6 and TDP1 cell noCPT 0%.
For CCCOc1ccc(C(=O)Nc2ccc(N3CCOCC3)cc2N2CCOCC2)cc1OCC the results were TDP1 cell CPT inconclusive, LDHA inh 1, IL1B secr inh -9 and TDP1 cell noCPT 21µM*.
`Cc1ccc(C)c(S(=O)(=O)N2CCCCC2CCNC(=O)C(=O)NC2CCCC2)c1` (stereo not given) gave TDP1 cell CPT inconclusive, LDHA inh 0, IL1B secr inh 7 and TDP1 cell noCPT 16µM*.
Screening CCOC(=O)C(=O)C1=C(N2CCOCC2)/C(=C/c2ccccc2)CC1 returned LDHA inh 6.
For COc1ccc(OCC2c3cc(OC)c(OC)cc3CCN2C(=O)c2ccc(F)cc2)cc1 (stereo not given) the results were TDP1 cell CPT -28%, LDHA inh -3 and TDP1 cell noCPT inconclusive.
Screening CCn1c(-n2nc(C)cc2C)nc2c1c(=O)n(CCN1CCCCC1)c(=O)n2C returned LDHA inh -4.
Screening Cc1ccc(CNC(=O)CSCc2ccccc2)cc1 returned TDP1 cell CPT 4%, RORg inh 9%, LDHA inh -6, IL1B secr inh 4, TDP1 cell noCPT -4% and VP16 counter 1%.
`Cc1sc2ncnc(N3CCC(C(=O)Nc4ccc(Cl)cc4Cl)CC3)c2c1C` gave TDP1 cell CPT inconclusive, LDHA inh -4, IL1B secr inh 14 and TDP1 cell noCPT 18µM*.
Screening Cc1nc(-c2ccccc2)nc2n[nH]c(N)c12 returned TDP1 cell CPT -2%, LDHA inh 3, IL1B secr inh 0 and TDP1 cell noCPT -4%.
`CC(C)(CO)Cc1cc(C(C)(C)C)c(O)c(C(C)(C)C)c1` gave TDP1 cell CPT 18µM*, RORg inh inconclusive, LDHA inh 8, IL1B secr inh 3, TDP1 cell noCPT inconclusive and VP16 counter inconclusive.
COc1ccccc1-c1nc(C#N)c(N2CCN(C)CC2)o1 was read as LDHA inh -5.
